Results on five molecules are retold here after PubChem BioAssay (NCATS).

Records with an inconclusive call do not appear. Calls of active or inactive are those of the source. Unless noted, the call rests on the fitted dose curve.

The target of assay [1] is Estrogen receptor (Homo sapiens) (UniProt P03372). The assay can be described thus: qHTS assay for small molecule antagonists of estrogen receptor alpha signaling (AID 588513; active means well fitted curve in the direction sought with a large enough effect in the signal ratio, with a control signal flat, not every such curve was filed as active; the % refers to the signal ratio; further: on the % scale 0 is the no-effect control and ±100 the full control effect). The method, boiled down:
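Beta-lactamase reporter, antagonist mode, HEK 293 GripTite cells; 0.5nM E2 stimulus, 18 h, 37 C; CCF4 dye 2 h RT; fluorescence. IC50 and efficacy from Hill fits, normalized to E2 and DMSO.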
Background: In qHTS, concentration-response curves come from the screen itself.

For assay [2] the target is unchanged. The assay can be described thus: qHTS assay for small molecule agonists of estrogen receptor alpha signaling (AID 588514).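 Further: 0% = vehicle only and 100% = reference agonist; nearly all actives have a fitted effect of over 70% in size.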 The method, boiled down: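 EC50 and efficacy came from Hill fits of beta-lactamase reporter signal (CCF4 dye, 2 h at room temperature) scaled between DMSO and 20 nM 17-beta-estradiol. Agonist mode: HEK293 ER-alpha-UAS-bla cells in charcoal/dextran-stripped serum medium, 18 h compound exposure at 37 C.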

In assay [3] the target is Peroxisome proliferator-activated receptor delta (Homo sapiens) (UniProt Q03181). Briefly: qHTS assay for small molecule agonists of peroxisome proliferator-activated receptor delta signaling (AID 588534).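 Further: 0% = DMSO basal wells and 100% = positive control agonist at 10 µM.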 In outline: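 Agonist-mode beta-lactamase reporter readout (CCF4 dye, 2 h at RT) after 18 h at 37 °C exposure to a titration; Hill-equation fitting gave EC50 and maximal response.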
Chain of Peroxisome proliferator-activated receptor delta (Homo sapiens) (Q03181 whole entry, looked up): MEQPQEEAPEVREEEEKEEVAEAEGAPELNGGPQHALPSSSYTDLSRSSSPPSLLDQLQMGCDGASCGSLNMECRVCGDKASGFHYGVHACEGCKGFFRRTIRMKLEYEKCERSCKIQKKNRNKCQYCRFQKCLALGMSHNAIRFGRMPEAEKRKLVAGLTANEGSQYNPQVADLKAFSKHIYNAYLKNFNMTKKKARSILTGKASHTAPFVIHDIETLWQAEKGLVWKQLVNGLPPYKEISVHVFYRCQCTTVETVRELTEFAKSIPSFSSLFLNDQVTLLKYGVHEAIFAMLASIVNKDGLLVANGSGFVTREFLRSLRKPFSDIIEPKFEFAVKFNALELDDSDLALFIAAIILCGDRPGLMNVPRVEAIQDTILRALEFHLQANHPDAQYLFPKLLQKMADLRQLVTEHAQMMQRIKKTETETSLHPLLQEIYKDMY

Assay [4] concerns the target Peroxisome proliferator-activated receptor gamma (Homo sapiens) (UniProt P37231). Briefly: qHTS assay for small molecule agonists of peroxisome proliferator-activated receptor gamma signaling (AID 588536; active means well fitted curve in the direction sought with a large enough effect in the signal ratio, with a control signal flat, not every such curve was filed as active; the % refers to the signal ratio;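 further: 0% = DMSO basal wells and 100% = rosiglitazone at 2 µM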). In outline: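 This is an agonist-mode beta-lactamase reporter assay in HEK293 PPAR-gamma-UAS-bla cells with 1% charcoal/dextran FBS. Compound titrations ran 16 h at 37 C before CCF4 detection. EC50 and efficacy are Hill fits scaled to 2 uM rosiglitazone (100%) and DMSO basal.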

Assay [5] shares this target. Briefly: qHTS assay for small molecule antagonists of peroxisome proliferator-activated receptor gamma signaling (AID 588537; active means well fitted inhibition curve with a large enough effect in the signal ratio, with a control signal flat, not every such curve was filed as active; the % refers to the signal ratio;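 further: reporter cells co-stimulated with 50 nM rosiglitazone agonist during compound treatment; % of control where 0% means no effect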). The method, boiled down: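 Compounds are tested as concentration series for inhibition of rosiglitazone-driven (50 nM) reporter expression in GeneBLAzer PPAR-gamma-UAS-bla HEK293 cells. After 16 h at 37 C, CCF4 substrate is added for 2 h at room temperature and blue/green fluorescence is measured.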

Assay [6] concerns the target Vitamin D3 receptor (Homo sapiens) (UniProt P11473). The assay can be described thus: qHTS assay for small molecule antagonists of vitamin D receptor signaling (AID 588541).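 Further: receptor activated by calcitriol during compound treatment; series mostly up to about 77 µM; on the % scale 0 is the no-effect control and ±100 the full control effect.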 The method, boiled down: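 VDR-UAS-bla HEK293T cells (2000/well, 2% charcoal-stripped FBS) were treated with titrated compounds plus 1-alpha,25-dihydroxyvitamin D3 (50 nM or 3 nM final) for 16 h at 37 C. CCF4 beta-lactamase fluorescence was read; Hill fits gave IC50.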

Assay [7] has the same target. Briefly: qHTS assay for small molecule agonists of vitamin D receptor signaling (AID 588543).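 Further: 0% = DMSO basal and 100% = reference agonist control.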 The method, boiled down:
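β-lactamase reporter, VDR-UAS-bla HEK293T, agonist mode. Cells plated 5 h at 37 °C, compound titration 16 h at 37 °C, CCF4 dye 2 h RT, ratio 460/530 nm. Hill fit → EC50, efficacy vs 50 nM 1α,25-(OH)2D3.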

Assay [8] addresses Retinoic acid receptor RXR-alpha (Homo sapiens) (UniProt P19793). Briefly: qHTS assay for small molecule agonists of retinoid X receptor alpha signaling (AID 588544).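 Further: 0% = DMSO basal wells and 100% = reference agonist.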
Assay [9] in a line: qHTS assay for small molecule antagonists of retinoid X receptor alpha signaling (AID 588546; active means well fitted inhibition curve with a large enough effect in the signal ratio, with a control signal flat, not every such curve was filed as active; the % refers to the signal ratio;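 further: cells stimulated with 9-cis-retinoic acid as agonist; on the % scale 0 is the no-effect control and ±100 the full control effect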). The conditions noted are these: HEK293T RXRa-UAS-bla, beta-lactamase ratio, antagonist mode; measured here: W530 green channel, cytotoxicity proxy. The method, boiled down: (§1)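 Beta-lactamase reporter inhibition, read as CCF4 fluorescence ratio (ex 405, em 460/530 nm) after 2 h at RT. HEK293T UAS-bla cells, 2500/well, were stimulated with 9-cis-RA at 500 or 100 nM final alongside test compound for 18 h at 37 C.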

The target of assay [10] is Retinoic acid receptor RXR-alpha (Homo sapiens) (UniProt P19793). The description is as above. The conditions noted are these: HEK293T RXRa-UAS-bla, beta-lactamase ratio, antagonist mode. The method, boiled down: as §1
Chain of Retinoic acid receptor RXR-alpha (Homo sapiens) (P19793 whole entry, looked up): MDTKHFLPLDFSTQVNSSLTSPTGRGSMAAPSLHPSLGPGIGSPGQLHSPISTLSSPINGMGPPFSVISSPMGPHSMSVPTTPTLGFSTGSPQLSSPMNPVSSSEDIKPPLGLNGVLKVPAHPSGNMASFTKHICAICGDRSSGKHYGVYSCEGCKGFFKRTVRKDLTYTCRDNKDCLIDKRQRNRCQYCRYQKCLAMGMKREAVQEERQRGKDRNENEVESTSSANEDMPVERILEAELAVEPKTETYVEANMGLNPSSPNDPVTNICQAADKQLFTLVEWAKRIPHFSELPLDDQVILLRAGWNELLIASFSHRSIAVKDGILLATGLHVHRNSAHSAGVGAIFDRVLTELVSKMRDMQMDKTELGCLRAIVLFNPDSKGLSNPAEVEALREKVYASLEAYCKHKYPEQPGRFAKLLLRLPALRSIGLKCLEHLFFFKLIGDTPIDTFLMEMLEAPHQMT
Assay [11] concerns the target Thyroid hormone receptor beta (Homo sapiens) (UniProt P10828). Briefly: qHTS assay for small molecule antagonists of thyroid hormone receptor beta signaling (AID 588547; active means well fitted inhibition curve with a large enough effect in the signal ratio, with a control signal flat, not every such curve was filed as active; the % refers to the signal ratio;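 further: cells stimulated with 0.4 nM T3 agonist during compound exposure; series mostly up to about 77 µM; on the % scale 0 is the no-effect control and ±100 the full control effect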). The conditions noted are these: TR-UAS-bla HEK293, beta-lactamase ratio, antagonist mode, 18 h. In outline:
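TR-UAS-bla GripTite HEK293 cells in 2% charcoal/dextran FBS medium were preincubated 4 h at 37 C, given compound (0.59 nM to 92 uM) plus 0.4 nM T3 (final) for 18 h, then CCF4 for 2 h at RT; Hill fit gave IC50.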

Assay [12] is described as follows: qHTS assay for small molecule activators of the p53 signaling pathway (AID 651743; active means well fitted activation curve with a large enough effect in the signal ratio, not every such curve was filed as active; the % refers to the signal ratio; further: series mostly up to about 92 µM; % of control where 0% means no effect). The conditions noted are these: HCT-116 p53RE-bla, beta-lactamase FRET ratio, 16 h; activation: stronger effect = higher value. The method, boiled down:
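Agonist-mode quantitative HTS in HCT-116 cells carrying a p53-response-element beta-lactamase reporter; 16 h compound treatment at 37 C, then FRET substrate loading for 2 h at room temperature and fluorescence read.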

Assay [13] can be described thus: qHTS assay for environmental chemicals that activate the Aryl hydrocarbon Receptor (AhR) signaling pathway (AID 651777; active means well fitted curve in the direction sought with a large enough effect; an effect the other way counts as inactive or inconclusive; further: % of control where 0% means no effect; nearly all actives have a fitted effect of over 15% in size). The conditions noted are these: 1A2-DRE human hepatoma cells, luciferase, 24 h; activation: stronger effect = higher value. The method, boiled down: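 Quantitative HTS in stably transfected human liver-derived cells whose luciferase gene sits downstream of the CYP1A2 promoter and dioxin response element. After 24 hr exposure at 37 C, One-Glo luminescence was measured.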

For assay [14], the target named is Peroxisome proliferator-activated receptor alpha (Homo sapiens) (UniProt Q07869). Briefly: qHTS assay for small molecule agonists of the peroxisome proliferator-activated receptor alpha (PPARalpha) signaling pathway (AID 651778; active means well fitted curve in the direction sought with a large enough effect; an effect the other way counts as inactive or inconclusive; further: % of control where 0% means no effect). The conditions noted are these: PathHunter PPARalpha complementation, chemiluminescence, 6 h; max response: stronger effect = higher value. In outline:
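Cells plated at 2,000/well and held overnight at 37 C, 5% CO2, then compound added by pin tool for 6 hr; after PathHunter detection reagent and 60 min at room temperature, chemiluminescence from enzyme complementation was read.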

Assay [15] in a line: qHTS assay for small molecule agonists of the antioxidant response element (ARE) signaling pathway measured by Nrf2-dependant transcriptional activity - cell viability counter screen (AID 720653; active means well fitted curve in the direction sought with a large enough effect in the repeat runs; an effect the other way counts as inactive or inconclusive; further: on the % scale 0 is the no-effect control and ±100 the full control effect). The conditions noted are these: ARE-bla HepG2 viability, CellTiter-Glo ATP luminescence, 16 h; max response: stronger effect = lower value. The method, boiled down: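 ARE-bla HepG2 cells (2,000/well) rested 5 hrs at 37C/5% CO2, then exposed to compounds in DMSO for 16 hrs. Viability was read in the same wells as intracellular ATP by luminescence, 30 min at room temperature after reagent addition.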

The nature of assay [16]: qHTS assay for cell viability of HEK293 cells (AID 743288; active means well fitted curve in the direction sought with a large enough effect; an effect the other way counts as inactive or inconclusive; further: on the % scale 0 is the no-effect control and ±100 the full control effect; nearly all actives have a fitted effect of over 50% in size). The conditions noted are these: ATP luminescence (CellTiter-Glo), 18 h; max response: stronger effect = lower value. In outline:
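ATP luminescence (CellTiter-Glo) reports metabolically competent cell number after parental HEK293 cells, 2,000/well, were treated with DMSO-dissolved compounds for 18 h at 37 C; reagent incubation 30 min, room temperature.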

Assay [17] is described as follows: qHTS assay for cell viability of the p53RE-bla HCT-116 cell line (AID 743292; active means well fitted curve in the direction sought with a large enough effect; an effect the other way counts as inactive or inconclusive; further: on the % scale 0 is the no-effect control and ±100 the full control effect; nearly all actives have a fitted effect of over 55% in size). The method, boiled down: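 Viability of compound-treated p53RE-bla HCT-116 cells is taken from ATP-dependent luciferase luminescence. Treatment lasts 16 h at 37 C after a 5 h settling period; detection follows 30 min at room temperature.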
The target in assay [18] is Nuclear receptor subfamily 1 group I member 2 (Rattus norvegicus) (UniProt Q9R1A7). The assay can be described thus: qHTS assay for small molecule activators of the rat pregnane X receptor (rPXR) signaling pathway (AID 651751; call rule not given here; further: 0% is about no effect). The conditions noted are these: rPXR reporter cells, luciferase (One-Glo), 24 h.
Chain of Nuclear receptor subfamily 1 group I member 2 (Rattus norvegicus) (Q9R1A7 whole entry, looked up): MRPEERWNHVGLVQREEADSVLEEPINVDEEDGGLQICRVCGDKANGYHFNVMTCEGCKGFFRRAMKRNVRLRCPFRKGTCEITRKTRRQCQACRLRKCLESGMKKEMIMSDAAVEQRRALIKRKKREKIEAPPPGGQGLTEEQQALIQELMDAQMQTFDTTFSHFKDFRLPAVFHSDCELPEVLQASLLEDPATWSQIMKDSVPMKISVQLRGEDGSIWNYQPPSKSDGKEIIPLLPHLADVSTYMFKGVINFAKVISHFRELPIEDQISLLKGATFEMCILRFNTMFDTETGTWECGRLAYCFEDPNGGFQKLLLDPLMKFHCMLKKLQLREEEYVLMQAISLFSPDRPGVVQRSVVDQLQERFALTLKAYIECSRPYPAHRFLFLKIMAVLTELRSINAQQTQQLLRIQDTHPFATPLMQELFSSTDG
Assay [19] addresses Thyroid hormone receptor beta (Homo sapiens) (UniProt P10828). Briefly: qHTS assay for small molecule agonists of thyroid hormone receptor beta signaling (AID 588545). In outline:
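In this cell-based screen, titrated compounds act on HEK 293 cells held in medium with 2% charcoal/dextran FBS, NEAA and pyruvate for 18 hrs at 37 C. Responses are expressed relative to T3 (10 nM) as 100% and basal DMSO as 0%.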

Assay [20] in a line: qHTS assay for small molecule agonists of the antioxidant response element (ARE) signaling pathway measured by Nrf2-dependant transcriptional activity (AID 720636; active means well fitted curve in the direction sought with a large enough effect in the repeat runs; an effect the other way counts as inactive or inconclusive; further: % of control where 0% means no effect). In outline: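 Quantitative HTS format in HepG2 cells stably expressing an ARE-luciferase reporter; 16 hr compound treatment at 37 C, luciferase signal detected with ONE-Glo.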

Chain of Peroxisome proliferator-activated receptor alpha (Homo sapiens) (Q07869 whole entry, looked up): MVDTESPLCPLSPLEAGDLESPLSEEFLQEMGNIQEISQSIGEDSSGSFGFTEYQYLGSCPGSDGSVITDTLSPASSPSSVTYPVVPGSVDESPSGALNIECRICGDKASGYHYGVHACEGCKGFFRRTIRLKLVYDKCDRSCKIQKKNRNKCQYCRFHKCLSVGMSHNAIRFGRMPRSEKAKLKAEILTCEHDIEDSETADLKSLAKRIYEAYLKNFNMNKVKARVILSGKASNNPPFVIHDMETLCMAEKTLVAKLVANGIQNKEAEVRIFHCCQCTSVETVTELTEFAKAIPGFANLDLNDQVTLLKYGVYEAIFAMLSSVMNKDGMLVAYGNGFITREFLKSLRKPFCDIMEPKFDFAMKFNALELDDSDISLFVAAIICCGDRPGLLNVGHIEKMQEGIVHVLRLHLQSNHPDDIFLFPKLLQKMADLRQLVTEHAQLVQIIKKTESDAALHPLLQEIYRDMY
Chain of Estrogen receptor (Homo sapiens) (P03372 whole entry, looked up): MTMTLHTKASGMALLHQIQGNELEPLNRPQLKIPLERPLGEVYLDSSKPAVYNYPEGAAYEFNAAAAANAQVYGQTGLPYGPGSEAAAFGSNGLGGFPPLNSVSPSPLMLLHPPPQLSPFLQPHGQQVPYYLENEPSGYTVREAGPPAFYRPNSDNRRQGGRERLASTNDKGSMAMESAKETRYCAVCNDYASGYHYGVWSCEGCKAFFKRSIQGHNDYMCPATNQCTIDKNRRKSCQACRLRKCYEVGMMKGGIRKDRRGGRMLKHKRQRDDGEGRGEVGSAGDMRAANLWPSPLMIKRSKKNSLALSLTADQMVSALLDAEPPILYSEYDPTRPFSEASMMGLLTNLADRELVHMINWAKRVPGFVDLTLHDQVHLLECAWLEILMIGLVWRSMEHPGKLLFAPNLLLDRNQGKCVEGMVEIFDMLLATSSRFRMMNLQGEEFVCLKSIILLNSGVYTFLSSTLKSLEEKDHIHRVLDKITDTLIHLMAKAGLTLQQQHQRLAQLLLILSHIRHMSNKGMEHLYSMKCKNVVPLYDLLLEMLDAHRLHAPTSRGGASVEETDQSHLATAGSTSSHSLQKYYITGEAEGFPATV
Chain of Vitamin D3 receptor (Homo sapiens) (P11473 whole entry, looked up): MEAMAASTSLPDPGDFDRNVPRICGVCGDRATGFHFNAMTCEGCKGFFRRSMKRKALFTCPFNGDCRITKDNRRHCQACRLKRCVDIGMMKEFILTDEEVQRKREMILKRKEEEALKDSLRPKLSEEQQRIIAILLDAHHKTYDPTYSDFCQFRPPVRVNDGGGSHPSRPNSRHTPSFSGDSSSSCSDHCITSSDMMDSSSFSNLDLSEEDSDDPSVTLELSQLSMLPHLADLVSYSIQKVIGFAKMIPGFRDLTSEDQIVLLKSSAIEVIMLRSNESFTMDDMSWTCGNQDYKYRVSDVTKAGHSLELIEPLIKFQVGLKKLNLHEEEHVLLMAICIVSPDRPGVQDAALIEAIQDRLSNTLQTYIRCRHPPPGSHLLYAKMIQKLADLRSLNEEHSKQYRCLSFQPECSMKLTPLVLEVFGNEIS
Chain of Peroxisome proliferator-activated receptor gamma (Homo sapiens) (P37231 whole entry, looked up): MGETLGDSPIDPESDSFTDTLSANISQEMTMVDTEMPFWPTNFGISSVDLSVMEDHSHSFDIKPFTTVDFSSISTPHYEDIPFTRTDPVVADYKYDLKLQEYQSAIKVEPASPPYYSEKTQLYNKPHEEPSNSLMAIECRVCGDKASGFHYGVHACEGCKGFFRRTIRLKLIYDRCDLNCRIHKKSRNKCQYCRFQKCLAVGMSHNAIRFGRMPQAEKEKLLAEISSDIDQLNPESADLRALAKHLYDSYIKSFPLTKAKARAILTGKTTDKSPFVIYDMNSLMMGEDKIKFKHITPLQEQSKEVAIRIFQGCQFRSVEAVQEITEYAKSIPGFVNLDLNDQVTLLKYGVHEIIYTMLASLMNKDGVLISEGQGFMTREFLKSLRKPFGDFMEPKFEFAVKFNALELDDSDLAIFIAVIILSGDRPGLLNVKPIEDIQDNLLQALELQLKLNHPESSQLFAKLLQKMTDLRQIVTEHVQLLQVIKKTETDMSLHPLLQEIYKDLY
Chain of Thyroid hormone receptor beta (Homo sapiens) (P10828 whole entry, looked up): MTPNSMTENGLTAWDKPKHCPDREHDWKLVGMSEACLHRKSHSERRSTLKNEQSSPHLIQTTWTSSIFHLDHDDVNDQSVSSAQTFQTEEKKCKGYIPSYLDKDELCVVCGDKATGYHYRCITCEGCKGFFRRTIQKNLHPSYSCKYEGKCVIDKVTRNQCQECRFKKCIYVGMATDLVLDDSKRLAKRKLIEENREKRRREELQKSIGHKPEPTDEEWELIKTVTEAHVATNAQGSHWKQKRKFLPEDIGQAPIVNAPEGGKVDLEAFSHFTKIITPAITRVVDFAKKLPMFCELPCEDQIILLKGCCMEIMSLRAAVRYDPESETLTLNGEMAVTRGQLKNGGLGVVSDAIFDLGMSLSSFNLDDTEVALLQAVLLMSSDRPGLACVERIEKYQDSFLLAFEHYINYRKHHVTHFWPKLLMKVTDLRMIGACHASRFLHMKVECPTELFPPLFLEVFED

Take `O=C=Nc1ccc(Cl)cc1`: the Potency entry in assay [1], in assay [2], in assay [4], in [5], in assay [6] and in assay [8] was “inactive” in each case. Also, the Potency entry in [17] is “inactive”. Further, the molecule was classed as inactive in [3] and in assay [7]. For the same molecule, the max response in [9] is -4.38%; in assay [10], -10.5% (inactive); in assay [14], -0.75% (inactive); in assay [15], -2.93% (inactive); in assay [16], -9.38% (inactive); in [18], 8.51% (inactive). Also, the activity change % (negative = inhibition) in assay [11] is -1.95% (inactive). The activation in [12] is 3.11% (inactive); in assay [13], 2.71% (inactive).
As for `Cn1cc(-c2ccccc2)c(=O)c(-c2cccc(C(F)(F)F)c2)c1`, the Potency result in assay [1], in [2], in assay [4], in assay [5], in [19] and in assay [20] was “inactive” in each case. Besides, the Potency entry in [17] was “inactive”. In addition, the max response in [9] is 0.227%; in assay [10], -21.3% (inactive); in assay [14], 1.29% (inactive); in assay [15] it was -0.838% (inactive); in assay [16], -5.04% (inactive); in assay [18], 0.923% (inactive). Also, the activity change % (negative = inhibition) in assay [11] is 1.65% (inactive). Further, in assay [13], the activation was 0.553% (inactive).
In the case of `CC(C)(C)C(=O)[C@H](Oc1ccc(Cl)cc1)n1cncn1`, the Potency entry in [1], in assay [2], in assay [4], in assay [5], in [6] and in assay [8] was “inactive” in each case. For the same molecule, the Potency entry in [20] and in assay [17] was “inactive” each time. In assay [7], the molecule was called inactive. Besides, the max response in assay [9] is 20.1%; in assay [10], -22% (inactive); in [14] it was -2.36% (inactive); in assay [15], -6.65% (inactive); in [16] it was -16.1% (inactive). For the same molecule, the activity change % (negative = inhibition) in assay [11] was -10.2% (inactive). The activation was -5.19% (inactive) in assay [12] and 3.75% (inactive) in assay [13].
Turning to `FC(F)(F)c1ccc(OCCCOc2c(Cl)cc(OCC=C(Cl)Cl)cc2Cl)nc1`, the Potency entry in assay [1], in assay [4], in assay [6], in [8] and in assay [17] was “inactive” each time. Also, the call in [3] and in assay [7] was inactive. Besides, the max response was -14.8% in assay [9]; 3.21% (inactive) in assay [10]; -0.598% (inactive) in assay [14]; -24.7% (inactive) in [15]; -6.52% (inactive) in assay [16]; 1.93% (inactive) in assay [18]. Besides, the activity change % (negative = inhibition) in assay [11] was 2.93% (inactive). For the same molecule, in assay [12], the activation is 2.67% (inactive).
In the case of `CCCCC(CC)CO[N+](=O)[O-]` (stereo not given), the Potency result in assay [1], in assay [2], in assay [4], in assay [5], in assay [6] and in assay [8] was “inactive” throughout. Further, the Potency entry in assay [19], in [20] and in assay [17] was “inactive” in each case. In addition, the outcome in [3] and in assay [7] was inactive. The max response in assay [9] is -8.14%; in [10], 3.31% (inactive); in assay [14], -0.348% (inactive); in [15], -12.3% (inactive); in [16] it was 3.43% (inactive); in assay [18], 1.62% (inactive). Besides, the activity change % (negative = inhibition) in [11] is -3.31% (inactive). Besides, the results for the activation in assay [12] and in assay [13] were -4.18% (inactive) and 2.43% (inactive), respectively.
